# In PubChem BioAssay:
# The source made the active and inactive calls.
# Tests used:
# [1] = anti-His antibody binders, primary screen, artefact control for SMM control protein annotation, biochemical, small-molecule microarray, 635 nm fluorescence (AID 1128); details: anti-His Alexa647 antibody binding, higher = more signal;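 note: score merges feature fluorescence with signal-to-noise for each printed compound spot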
# [2] = test system: Human papillomavirus type 1a E7 protein (residues 1-88); assay: HPV1a E7 small-molecule binders, primary screen, biochemical, small-molecule microarray, residues 1-88, 635 nm (AID 1129); details: small-molecule microarray binding, fluorescence 635 nm; higher = more signal
# [3] = molecular target: Focal adhesion kinase 1 (Homo sapiens) (UniProt Q05397); assay: small-molecule microarray binders of FAK, primary screen, biochemical, 635/667 nm fluorescence, BSA, DTT (AID 1130); details: PTK2 binding, 635 nm fluorescence, higher = more signal;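 note: composite of spot emission at 667 nm and signal to noise over triplicate slides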
# Focal adhesion kinase 1 (Homo sapiens), sequence (Q05397 whole entry, looked up): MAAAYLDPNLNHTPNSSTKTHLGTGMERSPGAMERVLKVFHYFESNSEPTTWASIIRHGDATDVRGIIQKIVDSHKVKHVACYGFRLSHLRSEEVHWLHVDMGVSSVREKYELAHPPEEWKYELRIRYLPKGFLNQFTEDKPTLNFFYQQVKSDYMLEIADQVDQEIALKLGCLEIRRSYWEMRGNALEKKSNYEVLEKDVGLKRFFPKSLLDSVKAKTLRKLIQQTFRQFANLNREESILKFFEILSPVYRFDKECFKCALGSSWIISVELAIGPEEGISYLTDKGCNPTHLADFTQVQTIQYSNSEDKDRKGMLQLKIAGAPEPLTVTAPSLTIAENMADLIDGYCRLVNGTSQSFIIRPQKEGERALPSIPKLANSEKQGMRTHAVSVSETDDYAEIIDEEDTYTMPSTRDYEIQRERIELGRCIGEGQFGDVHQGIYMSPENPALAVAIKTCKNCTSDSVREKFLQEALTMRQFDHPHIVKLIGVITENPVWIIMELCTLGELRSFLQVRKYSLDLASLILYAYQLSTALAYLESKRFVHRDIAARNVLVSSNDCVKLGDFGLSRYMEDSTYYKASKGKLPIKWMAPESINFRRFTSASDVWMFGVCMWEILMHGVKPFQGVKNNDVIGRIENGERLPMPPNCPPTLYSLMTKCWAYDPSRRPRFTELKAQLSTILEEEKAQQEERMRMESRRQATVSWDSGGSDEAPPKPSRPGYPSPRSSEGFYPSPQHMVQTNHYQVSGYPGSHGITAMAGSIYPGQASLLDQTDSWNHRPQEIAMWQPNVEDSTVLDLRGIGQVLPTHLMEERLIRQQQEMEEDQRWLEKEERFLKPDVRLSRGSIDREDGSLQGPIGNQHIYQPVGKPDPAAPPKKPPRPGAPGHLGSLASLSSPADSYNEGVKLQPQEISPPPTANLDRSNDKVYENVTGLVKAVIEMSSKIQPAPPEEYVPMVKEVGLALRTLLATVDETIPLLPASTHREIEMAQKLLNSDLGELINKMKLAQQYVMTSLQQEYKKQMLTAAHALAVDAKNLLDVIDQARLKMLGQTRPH
# [4] = test system: Fibrinogen (Alexa647-labelled); assay: fibrinogen binders on compound microarrays, profiling panel, artefact control for SMM control-protein annotation, biochemical, small-molecule microarray, 635/667 nm fluorescence (AID 1131); details: fibrinogen-A647 binding fluorescence, higher = more signal;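 note: z-score merges 667 nm fluorescence with per-spot signal-to-noise over triplicate slides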
# [5] = molecular target: Follistatin (Homo sapiens) (UniProt P19883); assay: follistatin binders on small-molecule microarrays, primary screen, biochemical, small-molecule microarray, 635/667 nm fluorescence (AID 1132); details: FST binding, 635 nm fluorescence, higher = more signal
# Follistatin (Homo sapiens), sequence (P19883 whole entry, looked up): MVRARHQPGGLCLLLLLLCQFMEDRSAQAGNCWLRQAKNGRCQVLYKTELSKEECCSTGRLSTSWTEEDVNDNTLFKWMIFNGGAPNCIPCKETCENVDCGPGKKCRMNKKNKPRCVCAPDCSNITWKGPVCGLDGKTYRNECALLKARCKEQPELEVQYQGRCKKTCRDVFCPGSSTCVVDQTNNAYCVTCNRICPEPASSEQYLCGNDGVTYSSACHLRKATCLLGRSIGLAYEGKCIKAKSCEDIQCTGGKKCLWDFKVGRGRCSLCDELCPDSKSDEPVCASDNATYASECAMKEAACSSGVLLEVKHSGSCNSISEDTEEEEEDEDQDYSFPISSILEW
# [6] = molecular target: Fibroblast growth factor 2 (Homo sapiens) (UniProt P09038); assay: FGF2 binders on small-molecule microarrays, primary screen, biochemical, small-molecule microarray, 635/667 nm fluorescence (AID 1133); details: small-molecule microarray binding, FGF2, fluorescence 635/667; higher = more signal
# Fibroblast growth factor 2 (Homo sapiens), sequence (P09038 whole entry, looked up): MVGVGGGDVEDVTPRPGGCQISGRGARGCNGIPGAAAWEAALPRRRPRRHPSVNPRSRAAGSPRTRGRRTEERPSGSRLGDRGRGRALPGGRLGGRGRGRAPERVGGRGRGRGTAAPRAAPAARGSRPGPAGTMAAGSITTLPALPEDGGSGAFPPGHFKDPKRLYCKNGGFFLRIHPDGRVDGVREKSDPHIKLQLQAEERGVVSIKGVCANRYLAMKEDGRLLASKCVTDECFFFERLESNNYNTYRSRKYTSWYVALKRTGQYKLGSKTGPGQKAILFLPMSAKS
# [7] = mitochondrial membrane potential change in A549 cells, profiling panel, cell-based, JC-1 fluorescence, basal, 24 h, 100 nL (AID 1138); details: higher = more signal;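 note: A549 lung adenocarcinoma cells under basal conditions with no added stimulus; test concentration not given here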
# [8] = test system: Lefty1; assay: Lefty1 binders on small-molecule microarrays, primary screen, biochemical, small-molecule microarray, 635/667 nm fluorescence (AID 1139); details: small-molecule microarray binding, fluorescence 635/667; higher = more signal
# [9] = test system: wheat germ agglutinin (Triticum aestivum), Alexa647-labelled; assay: wheat germ agglutinin binders on compound microarrays, profiling panel, artefact control for SMM control-protein annotation, biochemical, small-molecule microarray, 635/667 nm fluorescence (AID 1140); details: WGA-A647 binding, 635 nm fluorescence, higher = more signal;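 note: score merges 667 nm feature emission with signal to noise over triplicate slides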
# [10] = molecular target: Luciferin 4-monooxygenase (Photinus pyralis) (UniProt P08659); assay: firefly luciferase enzyme inhibitors, primary screen, biochemical, luminescence, purified enzyme, 2006 set (AID 1141); details: SteadyGlo luminescence, 30 min, higher = more signal, called active from +8 up or from −8 down;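 note: cell-free assay with purified firefly luciferase at 100 ng per well in PBS; test concentration not given here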
# Luciferin 4-monooxygenase (Photinus pyralis), sequence (P08659 whole entry, looked up): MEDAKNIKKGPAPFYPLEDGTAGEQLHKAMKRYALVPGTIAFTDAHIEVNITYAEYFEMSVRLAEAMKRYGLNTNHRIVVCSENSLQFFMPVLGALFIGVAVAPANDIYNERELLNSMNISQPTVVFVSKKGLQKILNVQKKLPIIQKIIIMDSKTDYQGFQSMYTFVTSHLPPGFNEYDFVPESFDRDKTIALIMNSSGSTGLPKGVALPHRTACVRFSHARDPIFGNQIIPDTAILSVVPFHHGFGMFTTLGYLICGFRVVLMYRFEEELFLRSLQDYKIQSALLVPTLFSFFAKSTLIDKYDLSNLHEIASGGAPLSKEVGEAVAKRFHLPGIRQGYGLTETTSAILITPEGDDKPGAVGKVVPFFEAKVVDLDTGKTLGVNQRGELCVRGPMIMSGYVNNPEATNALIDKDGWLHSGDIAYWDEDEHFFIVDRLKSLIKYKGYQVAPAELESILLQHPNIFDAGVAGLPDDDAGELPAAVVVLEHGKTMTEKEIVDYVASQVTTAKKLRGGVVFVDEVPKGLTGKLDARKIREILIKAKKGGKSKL
Structure (SMILES),composite z-score [1],composite z-score [2],composite z-score [3],composite z-score [4],composite z-score [5],composite z-score [6],z-score [7],composite z-score [8],composite z-score [9],z-score [10]
CC(C)c1ccc(NN2C(C(O)c3cc(C(F)(F)F)cc(C(F)(F)F)c3)C=CC3C(=O)N(c4ccccc4)C(=O)C32)cc1 (stereo not given),0.444,1.22,0.579,0.975,-0.105,-0.313,-0.731,-0.842,1.13,0.0708 (inactive)
COC(=O)[C@@]1(Cc2ccc(F)cc2)[C@H]2c3cc(C(=O)N4CCCC4)n(Cc4cc(C)n(C)n4)c3C[C@H]2CN1C(=O)c1ccccc1,1.85,1.26,1.03,1.01,0.392,-0.47,0.0507,-0.847,0.628,0.609 (inactive)
[N-]=[N+]=Nc1ccccc1C[C@@]1(C(=O)NCCN2CCOCC2)N=C(c2ccc(OCCCO)cc2)O[C@@H]1c1ccccc1,0.76,1.26,0.85,1.03,1.3,1.19,0.662,0.7,0.823,-1.7 (inactive)
C[C@@H]1ON(c2cccc(C(=O)OC(C)(C)C)c2)[C@H](c2ccc(Br)cc2)[C@H]1C(=O)N1C(=O)OC[C@H]1Cc1ccccc1,0.556,0.77,0.306,0.937,1.21,0.735,1.63,0.766,0.106,-0.68 (inactive)
COC(=O)[C@@]1(Cc2ccccc2)[C@H]2c3cc(C(=O)N(C)C)n(CCSCCO)c3C[C@H]2CN1C(=O)c1ccccc1,1.25,1.2,0.342,0.632,-0.347,-0.299,0.599,-0.84,0.879,1.14 (inactive)
COc1cc2c(cc1OC)CN(C(=O)[C@@H]1[C@H]3C(=O)O[C@H](c4ccccc4)[C@H](c4ccccc4)N3[C@H](c3ccc(O)cc3)[C@@]13C(=O)Nc1ccc(C#CC4(O)CCCCCC4)cc13)CC2,2.4,1.25,0.592,0.924,1.14,1.35,-0.373,0.999,0.137,-0.798 (inactive)
CC(CO)N1C(=O)[C@@H]2C3C(=O)OCCC/C=C\[C@H]3OC23C=CCN(c2ccc4ccccc4c2)C(=O)[C@@H]13 (stereo not given in full),0.339,-0.351,-0.363,0.167,-0.382,-0.865,0.45,-0.632,0.0312,-0.846 (inactive)
CC(C)(C)OC(=O)CC[C@@]1(C(N)=O)N=C(c2ccc(OCCCO)cc2)O[C@@H]1c1ccccc1,1.27,1.13,0.754,0.971,0.136,-0.343,-0.655,-0.0503,0.178,-0.637 (inactive)
CCc1oc(CC[C@@H](CO)NC(=O)NCCn2cc(C3(O)CCCCC3)nn2)c(C(=O)OC)c1C(=O)OC,2.48,0.687,-0.353,0.685,1.28,1.13,-0.0225,1.63,0.074,0.654 (inactive)
COc1ccc(CCN2C(=O)[C@@]3(c4ccc([N+](=O)[O-])cc4)CC(=O)N(C4CCCCC4)[C@@H]3c3ccc(CO)cc32)cc1,0.521,-0.82,0.151,-0.382,1.42,1.4,-0.552,0.563,-0.569,0.3 (inactive)
COCCOC(=O)N1C(=O)[C@@]2(c3cc(C#CC4=CCCCC4)ccc31)[C@H](c1ccc(O)cc1)N1[C@H](c3ccccc3)[C@H](c3ccccc3)OC(=O)[C@H]1[C@@H]2C(N)=O,0.711,1.08,0.334,0.644,1.32,1.57,-0.858,1.23,0.766,-1.37 (inactive)
COc1ccc(CCN2C(=O)[C@@]3(Cc4ccccc42)c2ccccc2C(=O)N(Cc2ccccc2C(F)(F)F)[C@H]3c2ccc(CO)cc2)cc1,0.752,-0.175,-0.324,0.732,1.12,0.83,-0.963,0.541,0.461,0.642 (inactive)
C=CCN(Cc1ccccc1)C(=O)C(c1cccs1)N(CCOCCO)C(=O)/C=C\C(=O)O (stereo not given),-0.187,-0.92,-0.374,-2.2,-2.64,-2.43,0.316,-2.47,-0.47,-3.93 (inactive)
CCOC1=C2C(CN(S(=O)(=O)c3ccc(C)cc3)C2c2ccc(C)cc2)C2C(=O)N(c3ccccc3)C(=O)C2C1 (stereo not given),0.727,1.15,0.553,0.783,0.475,0.301,-0.368,0.535,0.4,1.09 (inactive)
COCCOC(=O)N1C(=O)[C@@]2(c3ccccc31)[C@H](c1ccccc1OCCO)N1[C@H](c3ccccc3)[C@H](c3ccccc3)OC(=O)[C@H]1[C@@H]2C(=O)Nc1nc2ccccc2s1,1.04,1.19,0.445,0.994,1.35,1.03,-1.91,1.34,1.18,-2.37 (inactive)
